Consider four molecules from PubChem BioAssay (NCI).

Molecules are shown by their SMILES. The panel holds about 83,000 compounds, 20% with a hit somewhere; the sample as a whole holds those more often.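 Cell lines were cultured in 96-well plates, exposed to a single compound concentration, and assessed for percent growth 48 hours later.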 A number with no mark means an inactive call. Calls of active or inactive are those of the source. Rule for the calls: active = growth percent below 10; inactive = the rest.

The assay concerns MDA-MB-468 breast. The experiment in a line: NCI-60 one-dose screen, 48 h (100 = growth as untreated, 0 = no growth, -100 = all killed). Conditions: 10 µM unless noted.
Take `Fc1ccc(NCc2nnc(-c3ccc(Cl)cc3)o2)cc1`: the growth is 56.9%.

`N#Cc1c(-c2ccc(Cl)cc2)nc(NN=Cc2cccc(O)c2)nc1N1CCOCC1`: the growth is 87.4%.

For the molecule `O=C1c2ccc3c4c(ccc(c24)C(=O)N1CCCNCc1ccccc1)C(=O)N(CCCNCc1ccccc1)C3=O`, the growth was -95.5% (active).

With `COc1cccc(CNc2c3ccccc3nc3ccccc23)c1`, the growth was 13.6%.
